Giardia killer: Giardia lamblia killing; activity change, % at 7.66 µM, hits read low; Giardia lamblia trophozoite viability; 340,000 compounds, 0.15% hits; AID 540267; in the data active = activity change below about -80%; inconclusive = between about -30% and that limit;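 also: parasites exposed to compound for two days anaerobically before the ATP read; % is scaled to controls: 0 for no effect and ±100 for the full control effect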
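Each well holds 100 Giardia trophozoites and compound. After two days (48 hrs) at 37 deg C in anaerobic conditions, ATP is quantified by luminescence.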
MCF10A rereplic: induces DNA re-replication in MCF 10a normal breast cells. MCF 10A DNA re-replication, Hoechst nuclear intensity, 48 h. Potency, µM (titrated, usually from 46.1 µM), inactives show at the top dose activity, positive = re-replication, most hits filed as activators. 350,000 compounds, 2.9% hits; also: potency is read from the fitted curve at half-maximal effect; % of control where 0% means no effect; nearly all actives have a fitted effect of over 50% in size
Gal4-VP16 FLuc: inhibits Gal4-VP16 luciferase reporter, ROR gamma counter-screen. Drosophila S2 Gal4-VP16 UAS-luciferase, luminescence, 20 h. AID 2546. Potency, µM (top dose mostly 53.6 µM), for inactives: at the highest dose activity, negative = inhibition, most hits filed as inhibitors. 310,000 compounds, 3.5% hits;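 also: Gal4-VP16 expression switched on by copper sulfate through the metallothionein promoter; potency is read from the fitted curve at half-maximal effect; % is scaled to controls: 0 for no effect and ±100 for the full control effect; nearly all actives have a fitted effect of over 50% in size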
Chronic BCR inh: inhibitors of chronic active B-cell receptor signaling; ABC-DLBCL IkBa-CBG/CBR reporter, luminescence ratio, 4 h; Potency, µM (highest dose often 46.1 µM), for the others: top-dose activity change, negative = inhibition, actives largely listed as inhibitors; 340,000 compounds, 0.05% hits; active = well fitted inhibition curve with a large enough effect in the signal ratio, with a control signal flat, not every such curve was filed as active; inconclusive = small, poorly fitted or top-dose-only effect, or effect the other way, or a change in a side signal; the % refers to the signal ratio;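 also: potency is read from the fitted curve at half-maximal effect; plate controls were basal doxycycline-induced cells for no effect and cells given 10 µM MG132 for full effect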
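Compounds up to 46 uM were incubated four hours with TMD8 cells whose green CBG68 luciferase is fused to IkappaBalpha; red CBR luminescence normalised the signal, and concentration-effect curves were fitted to fusion, red and ratio data.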
SW480 rereplic: DNA re-replication induction in SW480 cells. 340,000 compounds, 1.8% hits. Potency, µM (series often up to 46.1 µM), for inactives: top-dose re-replication activation, actives largely listed as activators. SW480 DNA re-replication, Hoechst DNA content imaging, 48 h. AID 624297; also: potency is read from the fitted curve at half-maximal effect; % of control where 0% means no effect; nearly all actives have a fitted effect of over 55% in size
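Image-based DNA-content assay: after two days of treatment, nuclei were labelled with the DNA dye Hoechst and imaged, and hits were compounds raising the count of nuclei showing high fluorescence intensity.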
RORg inh: blocks mouse ROR gamma transcriptional activity | P51450 | Drosophila S2 Gal4-RORgamma UAS-luciferase reporter, 20 h | 310,000 compounds, 5.4% hits | Potency, µM (highest dose often 53.6 µM), for the others: at the top dose activity change, negative = inhibition, actives largely listed as inhibitors; also: potency is read from the fitted curve at half-maximal effect; % is scaled to controls: 0 for no effect and ±100 for the full control effect; nearly all actives have a fitted effect of over 60% in size
Target sequence (P51450 whole entry, looked up, the tested form may be a part): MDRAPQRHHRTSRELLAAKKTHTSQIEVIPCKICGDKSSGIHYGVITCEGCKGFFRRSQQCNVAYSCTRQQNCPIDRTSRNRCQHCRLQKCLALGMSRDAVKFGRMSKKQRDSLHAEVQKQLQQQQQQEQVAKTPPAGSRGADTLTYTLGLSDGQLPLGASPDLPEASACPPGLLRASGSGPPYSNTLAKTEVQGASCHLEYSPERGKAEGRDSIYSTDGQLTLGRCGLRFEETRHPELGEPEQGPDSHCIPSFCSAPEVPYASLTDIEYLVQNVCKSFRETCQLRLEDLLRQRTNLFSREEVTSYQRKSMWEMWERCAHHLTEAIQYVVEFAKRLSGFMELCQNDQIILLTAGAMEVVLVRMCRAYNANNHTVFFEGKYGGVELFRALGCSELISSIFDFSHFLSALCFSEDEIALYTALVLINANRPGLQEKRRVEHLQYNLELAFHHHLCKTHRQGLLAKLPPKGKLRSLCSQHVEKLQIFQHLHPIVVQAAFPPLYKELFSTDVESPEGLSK
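A Gal4/UAS one-hybrid system in insect cells: metallothionein-promoter Gal4–ROR gamma fusion plus Photinus luciferase reporter. Copper sulfate 700 uM final, 20 hr ambient incubation, luminescent detection after 10 min with reagent.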
The depositor's hits bear a star; ? = inconclusive; nt = no result given; [ ] = dose if it differs, or a comment. Sampled rows, rich in hits. Any-hit rate of the full collection: about 8.3%. Unless noted, calls follow the shape of the dose curve; as a rule, active = well fitted curve in the direction sought with a large enough effect; inconclusive = small, poorly fitted or top-dose-only effect, or another doubt; inactive = no such curve, though single readings can be large; an effect the other way counts as inactive or inconclusive.

SMILES	Giardia killer	MCF10A rereplic	Gal4-VP16 FLuc	Chronic BCR inh	SW480 rereplic	RORg inh
CNC(=O)/C=C/c1cc(C(=O)c2ccc(Cl)cc2Cl)cn1C	20.1	?	-1.3%	-4.4%	-17.2%	-0.3%
CNc1sc(C(=O)c2cccs2)c(N)c1-c1nc2ccccc2s1	2.8	?	3.98µM*	?	2.3%[9.22 µM]	?
CC(=O)n1cc(/C=N/NC(N)=S)c2ccccc21	-8.5	0.0%	?	-6.9%	8.9%	4.47µM*
O=C1C(Cl)=C(NCCN2CCCCC2)C(=O)c2ccccc21	3.6	?	?	?	29.4%	10µM*
CN(C)c1ccc(C(C(=O)NCc2ccccc2)N(Cc2ccco2)C(=O)c2snc(C(N)=O)c2N)cc1 (stereo not drawn)	23.9	18.9%	7.9%	4.6%	-5.7%	4.1%
COc1ccc(/C=N/NC(=O)c2cccc([N+](=O)[O-])c2)cc1OC(=O)c1ccc(C)cc1	3.1	?	?	2.9%	?	5.01µM*
Nc1nc(NCc2ccco2)nc(N2CCCCC2)c1[N+](=O)[O-]	0.0	-0.4%	18.1%	-4.9%	-1.8%	?
Cc1cc(C2(O)C(=O)Nc3ccccc32)ccc1F (stereo not drawn)	6.9	-1.8%	4.0%	-0.1%	-17.6%	14.3%
O=C(N/N=C/C=C/c1ccccc1[N+](=O)[O-])c1cc(-c2cccnc2)nc2ccccc12	2.0	11.7%	5.62µM*	?	?	7.08µM*
CCC(C)(C)C(=O)Nc1nnc(CCc2ccccc2)s1	?	0.5%	?	7.0%	-0.2%	?
Cc1nc(C)c(C(=O)N/N=C/c2cn(C)c3ccccc23)s1	-15.1	3.5%	?	?	4.3%	11.2µM*
COCCCNC(=O)/C(C#N)=C/c1c(N2CCN(C)CC2)nc2c(C)cccn2c1=O	5.9	?	11.5%	1.0%	?	-23.1%
CCC(CN(C)C)Oc1cc(NCc2ccccc2)c2ncn(C(C)C)c2c1 (stereo not drawn)	-5.0	?	nt	-0.3%	18.4µM*	nt
Cc1ccc(C)c(NC2=C(Cl)C(=O)OC2OC(=O)c2ccco2)c1 (stereo not drawn)	-29.2	-6.2%	?	11.4%	-5.8%	11.2µM*
CCNC(=S)NNC(=S)NCc1ccccc1	1.0	-3.7%	?	-1.4%	?	7.08µM*
Cc1ccc(S(=O)(=O)N2CCC(C(=O)Nc3ccccc3N3CCCC3)CC2)cc1C	6.9	17.8%	nt	-7.0%	0.0%	nt
O=[N+]([O-])c1cccc(/C=N\N=C2c3ccccc3-c3ccccc32)c1O	-23.3	-36.1%	20µM*	?	141.3%	10µM*
CN1CCC2(CC1)N=C(c1ccc(F)cc1)C(=S)N2C(=O)c1ccccc1	1.3	?	?	?	nt	?
COc1ccccc1N(Cc1ccccc1)S(=O)(=O)c1cc(C(=O)O)ccc1Cl	4.6	18.4µM*	-11.2%	7.4%	1.8%	-37.3%
Cn1cc(C(=O)c2ccc(Cl)cc2Cl)cc1C(=O)N/N=C(\N)COc1ccc(Cl)cc1	-15.1	9.3%	3.55µM*	?	?	1.41µM*
NNC(=S)Nc1ccc(C(F)(F)F)cc1Cl	23.8	-0.4%	?	-0.3%	-11.7%	11.2µM*
CCOc1cccc(/C=C(\C#N)C(=O)NC2CC2)c1	0.7	-2.5%	nt	nt	-7.9%	nt
COc1cc(C2c3cc4c(cc3OC(NNC(N)=S)C2C)OCO4)cc(OC)c1OC (stereo not drawn)	-14.5	1.46µM*	nt	nt	2.59µM*	nt
COC(=O)CCS(=O)(=O)c1cc(Cl)ccc1Cl	9.2	6.3%	0.1%	0.2%	-1.9%	-0.8%
Cc1ccc(C)c(NC(=S)NC(C)C(c2ccccc2)N2CCN(C)CC2)c1 (stereo not drawn)	-7.9	10.6%	-16.5%	?	-2.6%	12.6µM*
SMILES	Giardia killer	MCF10A rereplic	Gal4-VP16 FLuc	Chronic BCR inh	SW480 rereplic	RORg inh
Cc1csc(NC(=O)c2cc3c(s2)CCC3)n1	-18.5	?	8.91µM*	5.8%	?	2µM*
CCOc1ccccc1C(=O)Nc1ccc2nc(N3CCN(c4ncccn4)CC3)cc(C)c2c1	?	8.2µM*	nt	nt	?	nt
Cc1ccc(C(=O)CNc2ccc(C)cc2C)cc1	-24.2	7.7%	-8.8%	-0.2%	2.9%	0.0%
N#Cc1c(-c2ccc(Cl)cc2)c(-c2ccc(Cl)cc2)nn(CCOC(=O)CCC(=O)O)c1=O	9.6	1.84µM*	nt	nt	?	nt
CCCCCC(=O)Cc1cc(O)cc2c1C(=O)Oc1cc(O)c(C(=O)O)c(CCCCC)c1O2	10.1	-11.1%	-4.1%	-0.4%	15.8%	14.0%
COc1cc(C(=S)N2CCOCC2)cc(Br)c1OS(=O)(=O)c1ccccc1	23.2	22.0%	-21.0%	10.2%	-45.3%	14.9%
Cc1cccc(Nc2nc(N)c([N+](=O)[O-])c(N3CC(C)CC(C)C3)n2)c1 (stereo not drawn)	8.2	26.2%	?	6.7%	?	-12.2%
O=c1oc2ccccc2cc1-c1nnc(NCc2ccco2)s1	6.4	9.2µM*	?	?	13µM*	-41.5%
Nc1ncnc2c1cnn2-c1ccccc1	-14.3	4.6%	6.2%	?	-15.3%	2.1%
COc1ccccc1/C=N/NC(=O)C(C)Cn1cnc2ccccc21 (stereo not drawn)	1.5	11.6%	5.9%	-9.4%	-11.3%	11.2µM*
Cc1cccc(Nc2nc(N)c([N+](=O)[O-])c(N3CCC(C)CC3)n2)c1	-22.7	23.1µM*	-20.2%	-3.6%	?	?
O=C1CN(C(=O)c2ccc(Cl)c([N+](=O)[O-])c2)c2ccccc2N1	37.3	-12.6%	-11.1%	-14.3%	-1.9%	34.1%
CN(c1ccccc1)S(=O)(=O)c1ccc(Cl)c(C(=O)NCc2ccccc2CN2CCCC2)c1	23.0	15.5%	nt	1.9%	18.7%	nt
O=C(NCc1ccco1)c1ccc2nc3sc4c(c3c(=O)n2c1)CCCC4	nt	nt	?	10.2%	nt	4.47µM*
CCOC(=O)c1c(-c2ccccc2)csc1NC(=O)/C(C#N)=C\c1ccc(O)c(OC)c1	-18.4	2.31µM*	nt	nt	?	nt
O=C(Nc1ccc(NC(=O)c2cccs2)c(Cl)c1)c1ccco1	?	-0.2%	-13.6%	?	2.7%	-19.6%
CC1NC(=O)C(N)CNC(=O)C(C2CCN=C(N)N2)NC(=O)/C(=C/NC(N)=O)NC(=O)C(CNC(=O)CC(N)CCCN)NC1=O (stereo not drawn)	nt	nt	0.0%	nt	nt	7.4%
COc1ccc(CCCc2n[nH]c(=S)n2C)cc1C	-1.3	-0.5%	-3.1%[10 µM]	-26.9%	-4.4%	5.01µM*
O=C(NCc1ccc(Cl)cc1)N1CCN(Cc2ccccc2)CC1	5.5	9.3%	-1.6%	?	19.5%	-20.0%

Assay outcomes from PubChem.
